Source: PubChem BioAssay
FMDV inh: antivirals against foot and mouth disease virus. FMDV antiviral cell-based qHTS. Potency, µM (doses to about 57.9 µM), for inactives: at the highest dose activity change, negative = inhibition, usual class: inhibitors. hit rate 1.2% among 410,000; calls by dose curve; tested in HEK293T cells; also: read-out not given here; potency is read from the fitted curve at half-maximal effect; nearly all actives have a fitted effect of over 45% in size
HCMV antiviral: inhibitors of human cytomegalovirus; HFF cells, HCMV-luciferase reporter, 72 h; active compounds read low; hit rate 4.5% among 410,000; activity change, negative = inhibition, % at 57.5 µM; in the data active = activity change below about -60%; inconclusive = no clear call, values can overlap the other calls; inactive = above about -39%
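Steps: HFFs plated, 16 h 37C; compounds added; HCMV-luciferase added to MOI 1 PFU/cell; 72 h 37C; OneGlo reagent, 5 min room temperature; luminescence read, normalized to controls.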
VACV Venus inh: vaccinia inhibition (Venus reporter); AID 720580; Vaccinia virus Venus reporter expression, fluorescence; Potency, µM (titrated, usually from 36.5 µM), without a hit: top-dose activity change, negative = inhibition, hits mostly inhibitors; hit rate 0.46% among 330,000; calls by dose curve; tested in A549 cells; also: potency is read from the fitted curve at half-maximal effect; nearly all actives have a fitted effect of over 30% in size
MARV entry inh: inhibitors of Marburg virus binding or cell entry; Marburg virus pseudotyped entry inhibition, cell reporter; Potency, µM (series often up to 37.8 µM), for the others: at the highest dose activity change, negative = inhibition, most hits filed as inhibitors; hit rate 1.8% among 300,000; AID 540276; calls by dose curve; tested in HEK293 cells; also: potency is read from the fitted curve at half-maximal effect
LASV entry inh: blocks Lassa virus binding to or entry into cells; Lassa virus pseudotype entry inhibition, cell reporter; Potency, µM (top dose mostly 37.9 µM), for inactives: top-dose activity change, negative = inhibition, usual class: inhibitors; hit rate 1.2% among 300,000; AID 540256; calls by dose curve; tested in HEK293 cells; also: potency is read from the fitted curve at half-maximal effect; nearly all actives have a fitted effect of over 50% in size
VACV mCherry inh: vaccinia inhibition (mCherry reporter) | Vaccinia virus mCherry reporter infection, fluorescence | Potency, µM (top dose mostly 36.5 µM), for inactives: top-dose activity change, negative = inhibition, hits mostly inhibitors | hit rate 0.63% among 310,000 | AID 720579; calls by dose curve; tested in A549 cells; also: potency is read from the fitted curve at half-maximal effect; nearly all actives have a fitted effect of over 35% in size
An asterisk follows results filed as active; i = inactive; ? = inconclusive; . = no result given; + = active, no number; [ ] = another dose, or the depositor's remark. The list is not random: actives were taken first. Their share in the collection is about 6.5%. % is scaled to controls: 0 for no effect and ±100 for the full control effect.

SMILES	FMDV inh	HCMV antiviral	VACV Venus inh	MARV entry inh	LASV entry inh	VACV mCherry inh
Cc1nc2ccc(NC(=O)c3ccc(C)c(S(=O)(=O)N4CCOCC4)c3)cc2s1	?	-71.8*	.	.	.	.
CC(C)C[C@H](NC(=O)c1nc[nH]c1C(=O)NC(c1ccccc1)c1ccccc1)C(=O)OC(C)(C)C	-18.8%	-63.0*	?	.	.	?
O=c1[nH]c(CN2CCN(C/C=C/c3ccccc3)CC2)nc2cc(Cl)ccc12	-22.7%	0.7	-21.7%	4.11µM*	1.1%	-28.9%
Cc1cccc(NC(=O)Cn2c(=O)n(CC3CCC(C(=O)NCCc4ccccc4)CC3)c(=O)c3ccccc32)c1 (centres undefined)	-8.0%	25.4	?	12.8%[46.1 µM]	?	?
CC(C)(CN1CCOCC1)NS(=O)(=O)c1ccccc1	1.5%	-29.2	-2.7%	-1.0%	4.0%	-26.7%
Cc1ccc(C(=O)C(c2ccccc2)N2Cc3ccccc3C2=N)cc1 (centres undefined)	31.6µM*	.	?	?	?	-25.1%
CC(C)N1CCc2c(sc(NC(=O)c3ccco3)c2C(N)=O)C1	0.0%	-76.1*	-26.4%	14.7%[46.1 µM]	27.9%[46.1 µM]	?
COc1ccccc1-n1cc(CN2CCOc3ccc(CN4C[C@@H](C)O[C@@H](C)C4)cc3C2)cn1	-21.7%	.	1.2%	.	.	-11.7%
Cc1ccc(-c2noc(-c3nnn(CC(=O)Nc4cccc(C(F)(F)F)c4)c3N)n2)cc1	7.4%	-38.6	-5.2%	.	6.4%[46.1 µM]	-10.7%
CCCCOC(=O)Nc1ccc(N2CCCCC2)cc1	4.0%	145.3	-10.7%	?	8.91µM*	-17.3%
N#CC(c1ccccc1)c1ccc2c(C(F)(F)F)cc(C(F)(F)F)nc2n1 (centres undefined)	?	-104.5*	1.3%	7.08µM*	11.2µM*	-13.2%[1.46 µM]
COc1ccc(Nc2ccncc2[N+](=O)[O-])cc1	-14.1%	-71.2*	-12.4%	-0.5%[46.1 µM]	.	-24.8%
Cc1ccc(S(=O)(=O)NCC(c2cccnc2)N2CCOCC2)cc1 (centres undefined)	-0.3%	-79.1*	.	.	.	.
CC(=O)Nc1ccc(S(=O)(=O)N2CCC(n3c(C)nc4cccnc43)CC2)cc1	-22.2%	-28.7	-1.2%	.	5.7%[46.1 µM]	-12.8%
CCc1sc(Nc2ccc(C)cc2Br)nc1-c1cc2cccc(OC)c2oc1=O	-10.1%	-12.1	-26.0%	.	?	-16.4%
O=C(/C=C/c1ccco1)Nc1ccccn1	7.0%	99.6	-20.5%	?	?	-29.8%
Cc1ccc(-n2c(=O)c3c4c(sc3n(CC(=O)c3ccc(Cl)cc3)c2=O)CCC4)cc1C	-3.7%	-2.0	-3.2%	3.0%[46.1 µM]	1.0%[46.1 µM]	-8.4%
COc1ccc(CCNC(=O)N2c3ccccc3Sc3ccccc32)cc1	17.8µM*	?	?	?	?	?
COCCNC(=O)Cn1c(=O)n(CCCC(=O)NCc2ccc3c(c2)OCO3)c(=O)c2sccc21	5.0%	-2.0	1.3%	?	4.47µM*	-3.6%
COc1cc(-c2ccc(C(F)(F)F)cn2)cc2c1OCCN(S(=O)(=O)C[C@]13CC[C@H](CC1=O)C3(C)C)C2	6.2%	.	-0.2%	.	.	-6.2%
O=C(c1cc(COc2ccc3ncccc3c2)on1)N1CCCC(O)C1 (centres undefined)	-19.8%	-63.5*	-27.9%	-18.1%[46.1 µM]	-5.1%[46.1 µM]	-9.7%
CC(=O)c1ccc(NC(=O)COCc2cc(-c3ccco3)on2)cc1	-11.1%	19.8	-12.4%	.	-3.3%[46.1 µM]	-3.2%
CCSc1nnc(NC(=O)NCC(F)(F)F)s1	18.2%	5.3	-3.3%	6.9%	-22.5%	-4.6%[1.46 µM]
C/C(=N\NC(=S)NCCc1ccccc1)c1ccc(C)cc1	-9.0%	27.0	-12.5%	16.4µM*	?	-12.8%
Cc1cccc(N=C2NC(=O)/C(=C/c3cccnc3)S2)c1C	-22.2%	?	.	.	.	.
COC(=O)C1=C(O)C(C(=O)OC)C(c2ccc(C)cc2)C(C#N)(C#N)C1c1ccc(C)cc1 (centres undefined)	-18.4%	-96.5*	.	?	?	.
CCc1ccccc1NC(=O)Cn1ccn(-c2cc(C)cc(C)c2)c(=O)c1=O	2.8%	-64.0*	-8.6%	.	3.1%[46.1 µM]	-5.6%
CC(=O)c1ccc(C(=O)Nc2sc3c(c2C(N)=O)CCN(Cc2ccccc2)C3)cc1	.	-74.1*	.	.	.	.
NC(=O)Cn1c(=O)n(CCCCCC(=O)NCc2ccc3c(c2)OCO3)c(=O)c2sccc21	5.2%	2.2	-9.4%	0.3%[46.1 µM]	-19.3%[46.1 µM]	-9.1%
